Values joined by “and” are separate entries in the source; they are usually repeats but may differ in a detail not shown here. Equal entries are not always repeated. Inconclusive results are not listed. More than one record can exist for a structure, and the calls need not agree. Active and inactive are the calls of the source. Rule for the calls, unless noted: active = hit-call score of the fitted dose curve at least 0.9, where 1 is the maximum; inconclusive = response in the unintended direction; inactive = score below 0.9.
Assays:
[1] = CEETOX_H295R_OHPREG_noMTC: CeeTox H295R High-throughput Steroidogenesis Assay for OH-Pregnenolone (OHPREG), maximum tolerated concentration (MTC) filtered results only (AID 2283912; active = hit-call score of the fitted dose curve at least 0.9, where 1 is the maximum; inactive = score below 0.9); settings: actives raise or lower the signal
Method in brief: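 H295R human adrenal cells, forskolin-prestimulated (10 uM, 48 h), then exposed to test chemical in 0.1% DMSO for 48 h. 17alpha-hydroxypregnenolone in medium measured by HPLC-MS/MS after MTBE extraction; bidirectional fit versus DMSO, concentrations not MTC-filtered.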

[2] = CEETOX_H295R_OHPROG_noMTC: CeeTox H295R High-throughput Steroidogenesis Assay for OH-Progesterone (OHPROG), maximum tolerated concentration (MTC) filtered results only (AID 2283914; active = hit-call score of the fitted dose curve at least 0.9, where 1 is the maximum; inactive = score below 0.9); settings: actives raise or lower the signal
Method in brief: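 H295R human adrenal cells prestimulated 48 h with 10 uM forskolin, then exposed 48 h to test chemical (0.1% DMSO final). Medium 17alpha-hydroxyprogesterone extracted with MTBE, quantified by HPLC-MS/MS; bidirectional fit versus DMSO, concentrations not MTC-filtered.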

[3] = CEETOX_H295R_PROG_noMTC: CeeTox H295R High-throughput Steroidogenesis Assay for Progesterone (PROG), maximum tolerated concentration (MTC) filtered results only (AID 2283920; active = hit-call score of the fitted dose curve at least 0.9, where 1 is the maximum; inactive = score below 0.9); settings: actives raise or lower the signal
Method in brief: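 H295R human adrenal cells were prestimulated 48 h with 10 uM forskolin, then exposed 48 h to test chemical (0.1% DMSO final). Progesterone in medium was quantified by HPLC-MS/MS; bidirectional fitting versus DMSO, concentrations not MTC-filtered.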

[4] = test system: Sodium/Iodide Symporter (NIS), SLC5A5 (gene 6528); assay: CPHEA_Stoker_NIS_Inhibition_RAIU: CPHEA's Radioactive Iodide Uptake (RAIU) Assay for Sodium/Iodide Symporter (NIS) Inhibition, Stoker and Laws Labs (AID 2283841)
Method in brief: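 HEK293T cells stably expressing human NIS (hNIS-HEK293T-EPA) were exposed to test chemicals at 0.001–100uM (0.5% final DMSO) with 125I at a final 329pM in HBSS/10mM HEPES pH 7.4. After 2 hours at room temperature and ice-cold washes, intracellular 125I was counted as CPM and normalized to DMSO wells.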

[5] = CPHEA_Stoker_NIS_Cytotoxicity: Cytotoxicity Assessment for CPHEA's Radioactive Iodide Uptake (RAIU) Assay for Sodium/Iodide Symporter (NIS) Inhibition, Stoker and Laws Labs (AID 2283897);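 for AC50: active means loss of ATP signal versus DMSO meaning cytotoxicity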
Method in brief: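 hNIS-HEK293T-EPA human kidney cells were exposed for 2 hours at room temperature to test chemicals (0.001–100uM, 0.5% final DMSO) in HEPES-buffered HBSS, pH 7.4. Viability was read as ATP content by luciferase bioluminescence, loss of signal versus DMSO.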

[6] = target: human Thyroid hormone Receptor beta (TRb), THRB (gene 7068) (UniProt P10828); assay: ATG_hTRb_XSP2: Attagene TRANS-FACTORIAL Multi-Species (XSP2) HepG2 Assay for human Thyroid hormone Receptor beta (TRb) (AID 2283840);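 note: actives raise reporter mRNA so potency reflects agonist-like gain of signal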
Method in brief: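 Activity of exogenous human TRb–Gal4 fusion measured by reporter mRNA from RT-PCR and capillary electrophoresis, 24 h after dosing transfected HepG2. 6-alpha-fluorotestosterone (3 nM) and norgestrel (1.5 nM) present. Gain-of-signal fit relative to DMSO.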

[7] = target: THRB (gene 7068) (UniProt P10828); assay: TOX21_TRB_BLA_Antagonist_Followup_ratio: Tox21 Thyroid Hormone Receptor beta Antagonism Beta-lactamase (BLA) Follow-Up Assay, Ratio (AID 2283958)
Method in brief: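 In this antagonist-mode follow-up, a stably integrated GAL4-TRβ LBD fusion drives a UAS-beta-lactamase reporter in HEK293T cells. Loss of ratio signal relative to DMSO after 18 h treatment indicates activity; parallel CellTiter-Glo flags cytotoxicity.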

[8] = TOX21_TRB_BLA_Antagonist_Followup_viability: Viability Assessment in the Tox21 Thyroid Hormone Receptor beta Antagonism Beta-lactamase (BLA) Follow-Up Assay (AID 2283961)
Method in brief: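 ATP-based CellTiter-Glo luminescence (30 min, room temperature) run in the same wells as the TRβ-bla readout. Cells: GeneBLAzer HEK293T expressing GAL4-TRβ LBD, exposed 18 h at 37C to compounds at 11 concentrations in triplicate, stripped-serum medium.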

[9] = target: Thyroid hormone receptor alpha (Rattus norvegicus) + Thyroid hormone receptor beta (Rattus norvegicus) (UniProt P18113+P63059); assay: TOX21_TR_LUC_GH3_Agonist_Followup: Tox21 GH3 Thyroid Hormone Receptor Agonism Luciferase Follow-Up Assay (AID 2283939)
Method in brief: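 Rat GH3 cells (1,500/well) in serum-free assay medium, treated with 15-point series, 92 uM to 5 nM final, for 24 h at 37C. Luciferase via ONE-Glo luminescence; gain of signal fitted against DMSO, T3 positive control.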

[10] = target: THRA (gene 7067) (UniProt P10827); assay: TOX21_TRA_COA_Agonist_Followup_ratio: Tox21 Thyroid Hormone Receptor alpha Agonism through Coactivator Recruitment Follow-Up Assay, Ratio (AID 2283948; active = hit-call score of the fitted dose curve at least 0.9, where 1 is the maximum; inactive = score below 0.9)
Method in brief: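 Cell-free TR-FRET coactivator recruitment: GST-tagged TRα LBD (2.5 nM) with 0.10% BSA was incubated with compound, then fluorescein-SRC-2 peptide (200 nM) and Tb-anti-GST antibody (2 nM) added. 520:495 nm ratio normalized to DMSO (0%) and T3 (100%).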

[11] = target: THRB (gene 7068) (UniProt P10828); assay: TOX21_TRB_BLA_Agonist_Followup_ratio: Tox21 Thyroid Hormone Receptor beta Agonism Beta-lactamase (BLA) Follow-Up Assay, Ratio (AID 2283954)
Method in brief: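 Human TRβ LBD–GAL4 DBD fusion in GeneBLAzer UAS-bla HEK293T cells; 11 concentrations in triplicate, 18 h at 37°C/5% CO2, T3 as agonist control. CCF4-AM substrate 2 h at room temperature; 460:530 nm ratio fitted for gain of signal versus DMSO.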

[12] = CEETOX_H295R_ESTRADIOL_noMTC: CeeTox H295R High-throughput Steroidogenesis Assay for Estradiol, maximum tolerated concentration (MTC) filtered results only (AID 2283919; active = hit-call score of the fitted dose curve at least 0.9, where 1 is the maximum; inactive = score below 0.9); settings: actives raise or lower the signal
Method in brief: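 H295R human adrenal cells pre-stimulated 48 h with 10 uM forskolin, then exposed 48 h to chemical (0.1% DMSO final). Estradiol in medium measured by HPLC-MS/MS after MTBE extraction and dansyl derivatization; bidirectional fit versus DMSO, concentrations not MTT-filtered.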

[13] = CEETOX_H295R_ESTRONE_noMTC: CeeTox H295R High-throughput Steroidogenesis Assay for Estrone, maximum tolerated concentration (MTC) filtered results only (AID 2283921; active = hit-call score of the fitted dose curve at least 0.9, where 1 is the maximum; inactive = score below 0.9); settings: actives raise or lower the signal
Method in brief: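 H295R cells prestimulated 48 h with 10 uM forskolin, then exposed 48 h to chemical in 0.1% DMSO; medium estrone measured by HPLC-MS/MS after MTBE extraction and dansyl derivatization, fitted bidirectionally versus DMSO without MTT-based MTC filtering.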

[14] = target: frog Thyroid hormone Receptor alpha (TRa), thra-a (gene 397942) (UniProt P15204); assay: ATG_frTRa_XSP2: Attagene TRANS-FACTORIAL Multi-Species (XSP2) HepG2 Assay for frog Thyroid hormone Receptor alpha (TRa) (AID 2283839);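 for AC50: AC50 reflects induction of frog TRa-driven reporter mRNA above DMSO baseline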
Method in brief: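 Reporter transcripts were measured by RT-PCR with capillary electrophoresis after 24 h dosing of HepG2 carrying transiently transfected multi-reporter units, including a chimeric frog TRa-GAL4 construct. Activity was taken as increase over DMSO vehicle.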

[15] = CEETOX_H295R_ANDR_noMTC: CeeTox H295R High-throughput Steroidogenesis Assay for Androstenedione (ANDR), maximum tolerated concentration (MTC) filtered results only (AID 2283915; active = hit-call score of the fitted dose curve at least 0.9, where 1 is the maximum; inactive = score below 0.9); settings: actives raise or lower the signal
Method in brief: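 H295R cells, passage 10 or below, prestimulated 48 h with 10 uM forskolin, then exposed 48 h to chemical in 0.1% DMSO. Medium androstenedione extracted with MTBE, quantified by HPLC-MS/MS; concentrations not MTC-filtered; bidirectional fit versus DMSO.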

[16] = CEETOX_H295R_TESTO_noMTC: CeeTox H295R High-throughput Steroidogenesis Assay for Testosterone (TESTO), maximum tolerated concentration (MTC) filtered results only (AID 2283924; active = hit-call score of the fitted dose curve at least 0.9, where 1 is the maximum; inactive = score below 0.9); settings: actives raise or lower the signal
Method in brief: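 H295R cells prestimulated 48 h with 10 uM forskolin, then exposed 48 h to chemicals in 0.1% DMSO final. Testosterone in medium quantified by MTBE extraction and HPLC-MS/MS; bidirectional fit versus DMSO, concentrations […] filtered by MTT-based maximum tolerated concentration.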

Sequence of frog Thyroid hormone Receptor alpha (TRa), thra-a (gene 397942) (P15204 whole entry, looked up, the tested form may be a part): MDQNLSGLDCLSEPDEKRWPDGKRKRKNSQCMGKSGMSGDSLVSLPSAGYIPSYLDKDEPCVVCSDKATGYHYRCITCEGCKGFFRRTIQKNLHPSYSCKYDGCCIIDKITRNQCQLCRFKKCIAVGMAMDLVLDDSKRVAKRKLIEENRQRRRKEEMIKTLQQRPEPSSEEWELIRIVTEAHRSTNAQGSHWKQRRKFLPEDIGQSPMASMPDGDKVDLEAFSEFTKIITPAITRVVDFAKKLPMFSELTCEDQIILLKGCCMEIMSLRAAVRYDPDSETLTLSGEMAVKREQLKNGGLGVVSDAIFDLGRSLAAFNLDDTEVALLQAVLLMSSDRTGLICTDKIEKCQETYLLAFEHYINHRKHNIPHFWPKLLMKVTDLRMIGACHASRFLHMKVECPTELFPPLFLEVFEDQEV
Sequence of human Thyroid hormone Receptor beta (TRb), THRB (gene 7068) (P10828 whole entry, looked up, the tested form may be a part): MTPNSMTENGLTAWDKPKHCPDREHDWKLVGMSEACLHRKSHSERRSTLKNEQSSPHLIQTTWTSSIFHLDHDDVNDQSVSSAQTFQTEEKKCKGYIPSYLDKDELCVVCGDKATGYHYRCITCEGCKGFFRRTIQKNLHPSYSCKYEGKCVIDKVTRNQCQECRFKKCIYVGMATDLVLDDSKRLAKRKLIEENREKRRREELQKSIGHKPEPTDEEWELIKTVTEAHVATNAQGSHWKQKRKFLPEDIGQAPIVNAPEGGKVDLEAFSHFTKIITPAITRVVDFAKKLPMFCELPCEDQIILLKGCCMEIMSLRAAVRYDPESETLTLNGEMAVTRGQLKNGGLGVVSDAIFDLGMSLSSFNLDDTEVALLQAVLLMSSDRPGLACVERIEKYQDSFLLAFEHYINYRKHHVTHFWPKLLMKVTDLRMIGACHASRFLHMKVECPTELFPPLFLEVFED
Sequence of THRB (gene 7068) (P10828 whole entry, looked up, the tested form may be a part): as above
Sequence of Thyroid hormone receptor alpha (Rattus norvegicus) + Thyroid hormone receptor beta (Rattus norvegicus) (P63059 whole entry, looked up): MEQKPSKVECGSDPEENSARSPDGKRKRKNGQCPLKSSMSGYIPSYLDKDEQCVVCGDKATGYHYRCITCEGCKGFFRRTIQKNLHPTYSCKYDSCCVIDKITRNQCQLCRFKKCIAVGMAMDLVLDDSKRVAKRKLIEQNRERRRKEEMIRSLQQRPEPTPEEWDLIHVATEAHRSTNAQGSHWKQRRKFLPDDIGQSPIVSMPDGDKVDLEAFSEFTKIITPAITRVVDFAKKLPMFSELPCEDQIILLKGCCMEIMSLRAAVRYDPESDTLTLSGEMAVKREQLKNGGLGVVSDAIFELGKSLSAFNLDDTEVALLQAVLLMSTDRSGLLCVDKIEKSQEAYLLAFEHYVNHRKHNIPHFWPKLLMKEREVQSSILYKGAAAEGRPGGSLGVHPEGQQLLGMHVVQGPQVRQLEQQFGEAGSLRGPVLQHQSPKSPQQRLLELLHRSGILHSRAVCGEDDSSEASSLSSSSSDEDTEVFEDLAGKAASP
Sequence of Thyroid hormone receptor alpha (Rattus norvegicus) + Thyroid hormone receptor beta (Rattus norvegicus) (P18113 whole entry, looked up): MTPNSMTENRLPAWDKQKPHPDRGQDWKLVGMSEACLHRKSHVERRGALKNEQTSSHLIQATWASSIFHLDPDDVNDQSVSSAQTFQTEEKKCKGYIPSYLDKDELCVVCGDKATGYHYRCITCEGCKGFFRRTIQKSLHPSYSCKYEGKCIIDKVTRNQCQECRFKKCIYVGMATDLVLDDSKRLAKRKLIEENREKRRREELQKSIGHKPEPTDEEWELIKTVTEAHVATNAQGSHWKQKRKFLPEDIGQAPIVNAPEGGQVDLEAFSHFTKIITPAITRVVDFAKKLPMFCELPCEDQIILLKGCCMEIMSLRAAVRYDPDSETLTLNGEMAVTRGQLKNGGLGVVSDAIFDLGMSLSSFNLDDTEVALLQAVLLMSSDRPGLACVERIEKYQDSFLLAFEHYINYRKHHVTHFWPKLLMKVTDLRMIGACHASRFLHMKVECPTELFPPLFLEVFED
Sequence of THRA (gene 7067) (P10827 whole entry, looked up, the tested form may be a part): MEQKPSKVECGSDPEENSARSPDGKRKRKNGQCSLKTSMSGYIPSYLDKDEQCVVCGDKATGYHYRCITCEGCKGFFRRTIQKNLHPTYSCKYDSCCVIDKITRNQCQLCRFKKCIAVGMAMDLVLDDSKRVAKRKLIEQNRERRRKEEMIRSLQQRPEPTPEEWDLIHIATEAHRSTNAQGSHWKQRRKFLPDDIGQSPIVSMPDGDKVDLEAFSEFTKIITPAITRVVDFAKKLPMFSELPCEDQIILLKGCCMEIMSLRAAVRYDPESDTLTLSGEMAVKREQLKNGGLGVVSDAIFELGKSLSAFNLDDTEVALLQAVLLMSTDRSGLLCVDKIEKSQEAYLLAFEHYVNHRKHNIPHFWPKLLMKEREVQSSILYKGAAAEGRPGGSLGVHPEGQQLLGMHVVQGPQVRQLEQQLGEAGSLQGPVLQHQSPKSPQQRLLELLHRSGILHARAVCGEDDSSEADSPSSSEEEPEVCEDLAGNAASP

CCCCCC1C(=O)CCC1CC(=O)OC (configuration not stated)
outcome [1]: inactive
outcome [2]: inactive
outcome [3]: inactive

O=C(O)C(F)(F)C(F)(F)C(F)(F)C(F)(F)C(F)(F)C(F)(F)C(F)(F)C(F)F
AC50 [4]: 18.4 µM (active)

CCCCCCCCCO
outcome [4]: inactive
outcome [5]: inactive

CC(=O)N(C)C
outcome [4]: inactive

C#C[C@]1(O)CC[C@H]2[C@@H]3CCc4cc(O)ccc4[C@H]3CC[C@@]21C
AC50 [6]: 0.0262 µM (active)
outcome [4]: inactive
outcome [5]: inactive
AC50 [7]: 38.3 µM (active)
outcome [8]: inactive

O=C(c1ccc(OCCN2CCCCC2)cc1)c1c(-c2ccc(O)cc2)sc2cc(O)ccc12
AC50 [5]: 9.92 µM (active)

CCCCCCC(C)O (configuration not stated)
outcome [9]: inactive
outcome [10]: inactive
outcome [11]: inactive

CCCCCCCCCOS(=O)(=O)O
outcome [5]: inactive

c1ccc(Cc2ccccc2)cc1
outcome [4]: inactive
outcome [5]: inactive

CC(=O)OC/C=C(C)/C=C/C=C(C)/C=C/C1=C(C)CCCC1(C)C
outcome [1]: inactive
outcome [2]: inactive
outcome [12]: inactive
AC50 [3]: 34 µM (active)
outcome [13]: inactive

O=S(=O)(O)C(F)(F)C(F)(F)OC(F)(F)C(F)(F)F
outcome [4]: inactive

O=c1cc(-c2ccc(O)cc2)oc2cc(O)cc(O)c12
AC50 [14]: 39.2 µM (active) and 44.6 µM (active)
AC50 [6]: 7.81 µM (active)
outcome [6]: inactive
outcome [4]: inactive
outcome [5]: inactive

COC(=O)c1ccc(C(=O)OC)cc1
outcome [1]: inactive
outcome [2]: inactive
outcome [12]: inactive
outcome [13]: inactive

COc1cc(OC)c2ccc(=O)oc2c1
outcome [1]: inactive
outcome [15]: inactive
outcome [12]: inactive
outcome [3]: inactive
outcome [13]: inactive
outcome [16]: inactive

CCCCCCCCOC(=O)c1ccc(O)cc1
outcome [14]: inactive
outcome [6]: inactive

O=C(OCc1ccccc1)c1ccccc1O
AC50 [4]: 9.92 µM (active)
outcome [5]: inactive

CCCCCCCCOS(=O)(=O)O
outcome [5]: inactive

CCCCCC1CCC(=O)O1 (configuration not stated)
outcome [4]: inactive
outcome [5]: inactive
